LDHA inh – inhibitors of human lactate dehydrogenase A; activity change, % (values are at about 110 or 230 µM); purified LDHA, NADH/diaphorase-resazurin fluorescence; hits give low values; P00338; AID 1347041; 0.15% of 480,000 active; in the data active = activity change below about -30%; inconclusive = mostly about -25% to -30%
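Remaining NADH was detected by diaphorase (0.133 mg/mL) converting 37 µM resazurin to fluorescent resorufin, read at 0 and 20 minutes. The preceding 5-minute room-temperature reaction used 2 nM LDHA, 0.2 mM sodium pyruvate and 0.06 mM NADH at pH 7.4.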
ClpP mod – qHTS Assay for Activators of ClpP | ATP-dependent Clp protease proteolytic subunit (Bacillus subtilis (strain 168)), P80244 | purified B. subtilis ClpP, FRET peptide cleavage, 20 min | Potency, µM (highest dose often 57.5 µM) | 1.9% of 340,000 active | AID 651965, 2013; active = well fitted falling curve with a large enough effect; inconclusive = small, poorly fitted or top-dose-only effect; inactive = no such curve, though single readings can be large or run the other way; note: the source files actives as falling curves though it sought activators and does not explain the sign; nearly all actives have a fitted effect of over 65% in size
Target sequence (P80244 whole entry, looked up): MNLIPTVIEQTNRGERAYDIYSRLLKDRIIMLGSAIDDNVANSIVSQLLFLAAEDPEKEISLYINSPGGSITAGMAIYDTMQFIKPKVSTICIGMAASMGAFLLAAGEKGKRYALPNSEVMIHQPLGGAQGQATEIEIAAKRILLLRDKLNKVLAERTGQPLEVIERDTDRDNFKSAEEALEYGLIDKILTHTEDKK
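Buffer: 100 mM Tris/HCl pH8, 100 mM KCl, 0.05% low protease BSA, 2.5% glycerol, 0.01% Tween-20. ClpP 10 microg/mL final; 20 min RT; delta FRET normalized to ADEP and DMSO controls.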
Mito fusion act – inhibitors of mitochondrial division or activators of mitochondrial fusion; AID 485298; Potency, µM (highest dose often 46.1 µM), hits mostly activators; 0.23% of 320,000 active; S. cerevisiae fusion-defective mutant growth rescue, CellTiterGlo 48 h; note: nearly all actives have a fitted effect of over 45% in size
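Luminescent cell viability in 1536-well qHTS format served as the measure of rescued growth in ts fusion-mutant S. cerevisiae cultured on non-fermentable YPEG for 48 hours at 37C.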
S-ASM inh – blocks human secretory acid sphingomyelinase | 0.006% of 340,000 active | AID 504937 | placental ASM, HMU-PC fluorogenic substrate, 60 min | P17405 | Potency, µM (titrated, usually from 57.5 µM), usual class: inhibitors
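Human placenta-derived ASM preincubated with compound 10 min at room temperature, then reacted with 9 uM (final) fluorogenic HMU-PC substrate for 60 min at 37 C. Stop solution raises pH to 10; fluorescence read at Ex 386/Em 447 nm.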
RGS4 inh – blocks human RGS4-accelerated GTP hydrolysis; P49798; Transcreener GDP fluorescence polarization, RGS4-accelerated GTP hydrolysis; Potency, µM (top dose mostly 114 µM), actives largely listed as inhibitors; 0.039% of 390,000 active; note: nearly all actives have a fitted effect of over 75% in size
Target sequence (P49798 whole entry, looked up): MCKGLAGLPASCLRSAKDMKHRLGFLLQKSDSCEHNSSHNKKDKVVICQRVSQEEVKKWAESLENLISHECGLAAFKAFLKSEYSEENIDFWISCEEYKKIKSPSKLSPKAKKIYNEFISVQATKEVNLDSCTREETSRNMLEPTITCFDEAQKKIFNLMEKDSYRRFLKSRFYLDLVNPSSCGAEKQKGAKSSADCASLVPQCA
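MLSMR compounds (23 nl, pin-transferred) preincubated 10 min at room temperature with a 500nM (2x) first reagent, then RGS4 at 900nM (2x) plus Transcreener GDP mix added; fluorescence polarization (620/688 nm) read before and after 90 min at 30 °C.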
IDH1 R132H inh – inhibitors of human mutant IDH1 R132H; 0.093% of 390,000 active; Potency, µM (titrated, usually from 76.6 µM), most hits filed as inhibitors; O75874; IDH1-R132H enzyme, NADPH consumption, diaphorase/resazurin fluorescence; AID 602179; note: nearly all actives have a fitted effect of over 65% in size
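IDH1-R132H (0.5 ug/mL dispensed) in pH 7.5 Tris buffer was preincubated 30 min with compound, then given a substrate mix of 0.016 mM NADPH and 2 mM alpha-KG for 80 min at room temperature; remaining NADPH was read by diaphorase/resazurin fluorescence.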
IDH1 autofl – counter-screen for mutant IDH1 inhibitors: fluorescence interference; 750 tested, under 10 active; shares compounds with IDH1 R132H inh; Resorufin detection reagent fluorescence interference, cell-free; AID 623980; inhibition of signal, % at 51.2 µM
IDH1 WT – inhibits human wild-type IDH1, mutant selectivity check; shares compounds with IDH1 R132H inh; WT IDH1 enzyme, NADPH diaphorase/resazurin fluorescence; Potency, µM (titrated, usually from 115 µM), actives largely listed as inhibitors; 9% of 750 active; AID 623995; note: nearly all actives have a fitted effect of over 55% in size
IDH1 R132H conf – mutant IDH1 (human) inhibition, confirmed. shares compounds with IDH1 R132H inh. IDH1 R132H enzyme, NADPH diaphorase/resazurin fluorescence. Potency, µM (series often up to 76.6 µM), usual class: inhibitors. 83% of 750 active; note: nearly all actives have a fitted effect of over 50% in size
A number is an active result; . = inactive; ? = inconclusive; / = no result shown; [ ] = remark or other dose. The entries come from a sample that favours hits as a whole. Unless noted, calls come from the whole dose curve; as a rule, active = well fitted curve in the direction sought with a large enough effect; inconclusive = small, poorly fitted or top-dose-only effect, or another doubt; inactive = no such curve, though single readings can be large; an effect the other way counts as inactive or inconclusive.

SMILES	LDHA inh	ClpP mod	Mito fusion act	S-ASM inh	RGS4 inh	IDH1 R132H inh	others
CSc1ccc(CN2CCN(Cc3ccccc3Cl)CC2)cc1	-30.6	.	.	.	.	.
COC(=O)C1=C(C)NC(=S)NC1c1ccc(N(CCCl)CCCl)cc1Cl (stereo unspecified)	.	.	/	.	?	?	IDH1 autofl=.;IDH1 WT=.;IDH1 R132H conf=11.2µM
CC(=O)[C@H]1CC[C@H]2[C@@H]3CC=C4C[C@@H](OS(=O)(=O)O)CC[C@]4(C)[C@H]3CC[C@]12C	.	.	/	.	.	39.8µM	IDH1 autofl=.;IDH1 WT=.;IDH1 R132H conf=39.8µM
CN1CC2(C)CNCC(C)(C1)C2O (stereo unspecified)	.	/	/	/	/	/
CC(=O)C1C2c3ccccc3OC1(C)N=c1s/c(=C/c3cn(C)nc3C)c(=O)n12 (stereo unspecified)	.	.	.	.	.	.
CC(C)CNC(=O)c1c(N)n(Cc2ccco2)c2nc3ccccc3nc12	.	22.4µM	.	.	.	.
CC(C)OC(=O)c1c(N)n(Cc2ccco2)c2nc3ccccc3nc12	.	14.1µM	.	.	.	.
NC1CCCN(Cc2cccnc2)C1 (stereo unspecified)	.	/	/	/	/	/
COCCCNC(=O)c1c(N)n(Cc2ccco2)c2nc3ccccc3nc12	.	.	.	.	.	.
Cc1nn(-c2ccccc2)c2c1C(c1cnn(C)c1C)SCC(=O)N2 (stereo unspecified)	.	/	/	/	/	/
CC(=O)Nc1ccc(S(=O)(=O)N2Cc3ccccc3-n3nncc3C2)cc1	-30.0	.	/	/	/	.
CCC1CCC(NC2CCC(CC)CC2)CC1 (stereo unspecified)	.	/	/	/	/	/
CC12CCC3C(CCC4C/C(=N\O)CCC43C)C1CCC2O (stereo unspecified)	.	/	/	/	/	/
Nc1c(C(=O)NCC2CCCO2)c2nc3ccccc3nc2n1Cc1ccco1 (stereo unspecified)	.	/	?	.	.	.
O=C(CSC(c1ccccc1)c1ccccc1)Nc1ccc2c(c1)OCCCO2	.	/	/	/	/	/
O=C(c1cc(-c2ccc(Cl)cc2)n(-c2ccc(Cl)cc2Cl)n1)N1CCOCC1	.	.	.	28.2µM	.	.
COC(=O)C1C2c3ccccc3OC1(C)N=c1s/c(=C/c3cnn(C)c3)c(=O)n12 (stereo unspecified)	.	.	12.6µM	.	.	.
CCCNC(=O)c1c(N)n(Cc2ccco2)c2nc3ccccc3nc12	.	28.2µM	.	.	.	.
COc1ccc(Cn2c(N)c(C(=O)NCc3ccco3)c3nc4ccccc4nc32)cc1OC	.	31.6µM	.	.	?	.
CCn1cc(C(=O)Nc2cccc3ncccc23)c2ccccc21	.	/	/	/	/	/
COCCOC(=O)c1c(N)n(Cc2ccco2)c2nc3ccccc3nc12	.	.	.	.	.	.
CC1(C)CC(=O)c2cc(OCC(=O)N3CCN(Cc4ccccc4)CC3)ccc2O1	.	/	.	.	.	.
O=C(CN1CCN(C(=O)Cc2n[nH]c(=O)c3ccccc23)CC1)NC1CC1	.	/	/	/	/	/
CCN1CCN(C(=O)COc2ccc3c(c2)C(=O)CC2(CCN(C(C)=O)CC2)O3)CC1	.	31.6µM	.	.	.[11.4 µM]	.
O=C(OC1CCOC1=O)c1cccs1 (stereo unspecified)	.	/	/	/	/	/
